Screens deposited in PubChem by several laboratories.
PfM18AAP inh: PfM18AAP inhibitors, malaria aminopeptidase, primary screen, biochemical, QFRET, recombinant enzyme. M18 aspartyl aminopeptidase (Plasmodium falciparum 3D7). H-Glu-NHMec fluorogenic cleavage. inhibition, % at 7.35 µM. hit rate 1.2% among 290,000. AID 1822, 2009;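 active means inhibition above the campaign mean inhibition over all tested compounds plus 3 SD, cut at about 28% in these data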;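 further: 0% = plate median of test compound wells and 100% = 2 mM ZnCl2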
Rce1 inh: yeast Rce1p protease inhibitors, primary screen, biochemical, fluorescence, cell-free homogeneous; CAAX prenyl protease 2 (Saccharomyces cerevisiae (strain ATCC 204508 / S288c)), Q03530; yeast membranes, quenched prenylated peptide cleavage fluorescence; calls only; hit rate 0.27% among 290,000;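 active means fall in fluorescence gain of 50% or more versus controls, with final raw signal at or below 3038400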;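 further: plate controls were neutral control wells for no effect and wells lacking membranes for full effect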
NPR1 activator: GC-A stimulated cGMP production enhancers – HEK293 GC-A cells, cGMP TR-FRET, EC30 ANP, primary screen | Atrial natriuretic peptide receptor 1 (Homo sapiens), P16066 | hit rate 0.14% among 370,000 | activation, % at 10 µM | 0% at EC30 ANP, 100% saturating ANP; in the data active means activation above about 40%
PLC-gamma1 inh: PLC-gamma1 enzyme inhibitors, primary screen, biochemical, fluorescence, purified enzyme; inhibition, % at 12.2 µM; hit rate 0.84% among 370,000; AID 720700, 2013; fluorogenic substrate; in the data active means inhibition above about 9.5%
PLCb3 inh: human PLC-beta3 inhibitors, primary screen, biochemical, fluorescence | 1-phosphatidylinositol 4,5-bisphosphate phosphodiesterase beta-3 (Homo sapiens), Q01970 | Purified PLC-beta3, fluorogenic substrate | inhibition, % at 12.2 µM | hit rate 0.18% among 370,000; in the data active means inhibition above about 11%;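 further: 0% = median of compound wells on plate and 100% = full blocker control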
GC-B act: human GC-B receptor activators, primary screen, HEK293 GC-B cells, cGMP TR-FRET, EC30 CNP | Atrial natriuretic peptide receptor 2 (Homo sapiens), P20594 | 0% at EC30 CNP, 100% saturating CNP | activation, % at 10 µM | hit rate 0.11% among 370,000;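 active means activation at 10 µM reaching about 35% in either raw or pattern-adjusted values, limit read from the data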
Starred values were filed as active, the others as inactive; i = inactive; · = no result given; + = active, no number. A selection: hits, their analogues and other compounds. The true share with any hit is near 2.2%.

SMILES | PfM18AAP inh | Rce1 inh | NPR1 activator | PLC-gamma1 inh | PLCb3 inh | GC-B act
CCN(CC)C(=O)CC[C@H]1CC[C@]2(CCCN(S(C)(=O)=O)C2)O1 | · | · | 2 | 0 | -3 | -4
Cc1csc2nc(=O)c3ccccc3n12 | -9 | + | 1 | -73 | -99 | -5
CCN(CC)C(=O)CC[C@H]1CC[C@]2(CCCN(C3CCCCC3)C2)O1 | · | · | 0 | 2 | 2 | 8
Cc1nc2ccccc2c(=O)n1/N=C/c1ccc2ccccc2c1O | 2 | i | 3 | · | · | 1
Cc1cc2nc3c(=O)n(CCc4ccccc4)c(=O)[nH]c3nc2cc1N | 34* | i | 2 | -410 | -404 | -3
CN(C)C(=O)C[C@H]1CC[C@H]2[C@H](COc3ccc(NC(=O)C4CC4)cc3C(=O)N2C)O1 | · | · | 2 | 1 | 0 | -2
CN1C2=N[C@@H](c3cccc(C(F)(F)F)c3)CC(=O)N2/C(=C\c2ccccc2)[C@H]1c1ccccc1 | · | · | -31 | -3 | -12 | -30
O=C1N=C(N2C=CC(=C3C=CNC=C3)C=C2)/C(=C/N=NC(=O)c2ccccc2O)S1 | 29* | i | -11 | -77 | -143 | -12
O=C(c1ccc(F)cc1)C1CCN(c2ncnc3sccc23)CC1 | · | · | -3 | 1 | 1 | -12
Cc1cccc([C@H](NC(=O)OC(C)(C)C)C(=O)OC(C)(C)C)c1 | · | · | -4 | -2 | -3 | 3
CC(C)C[C@H]1COc2cccc(F)c2S(=O)(=O)N1Cc1cn(Cc2ccco2)nn1 | · | · | 2 | 1 | 1 | 5
CCN(CCNC(=O)C1CCC(=O)N1Cc1ccc(C)cc1)c1ccccc1 (stereo not given) | 5 | i | -10 | -1 | -8 | -4
O=C(CCC(=O)Nc1nnc(C2CCCCC2)s1)Nc1ccc(F)cc1 | 29* | i | -3 | 1 | -5 | 6
CC(C)c1ccc(O)c(NC(=O)c2ncn[nH]2)c1 | 29* | i | 3 | -6 | 0 | -1
CCCN(CC(=O)Nc1cccc(S(N)(=O)=O)c1)CC(=O)Nc1ccc(F)c(F)c1F | -6 | i | 0 | 3 | -4 | 3
COc1ccc(/C=N/Nc2nncn2N)cc1Br | 28* | i | -1 | 6 | -1 | -4
COc1ccc(C2c3c(ncn(CCCO)c3=N)Oc3ccc4ccccc4c32)cc1 (stereo not given) | 3 | + | -21 | 1 | -1 | -12
CCCC1CCC2(CC1)CCC2OC(=S)NCc1cccc(OC)c1 (stereo not given) | · | · | -5 | -3 | -4 | 2
O=C1OCCC1Sc1nc2ccccc2[nH]1 (stereo not given) | 1 | i | 0 | 3 | -5 | 3
CC1(C)Cc2nc3sc(C(=O)NCCO)c(N)c3cc2CO1 | 31* | i | 5 | -80 | -104 | 8
CCc1ccccc1NC(=O)C1CCC(=O)N(c2ccc(OC)cc2)C1c1ccc(OC)cc1 (stereo not given) | · | · | -3 | 1 | 3 | 2
Cc1ccc(Nc2c(-c3ccc(N4CCOCC4)cc3)nc3cnccn23)cc1 | 5 | i | 17 | -451 | i | 3
N#Cc1ccc(NCCCN2CCC(C(O)(c3ccccc3)c3ccccc3)CC2)cc1 | · | · | -25 | 2 | 4 | -12
COc1ccc(CC(/C=C/c2ccc(F)cc2)c2ccccc2)cc1 (stereo not given) | · | · | -3 | -2 | -2 | 3
COc1ccc(C)c2sc(NC(=O)C3=COCCO3)nc12 | 5 | + | -8 | -24 | -32 | -4
SMILES | PfM18AAP inh | Rce1 inh | NPR1 activator | PLC-gamma1 inh | PLCb3 inh | GC-B act
COc1ccc(C(=O)Nn2cnc3ccccc3c2=O)c(OC)c1 | -2 | i | 0 | -3 | -16 | 2
CCCCc1nn2c(N)c(/C=C3\C=Nc4ccccc43)c(=O)nc2s1 | 1 | i | -3 | -1 | 3 | -4
Clc1ccc(-c2cn3cc(Cl)ccc3n2)cc1 | -5 | i | 1 | 2 | -7 | 7
CC1(c2nnc(-c3cccc(Cl)c3)o2)CC(c2cccc(F)c2)=NO1 (stereo not given) | · | + | -2 | -3 | 0 | 2
Cc1[nH]n(-c2ccccc2)c(=S)c1C=Nc1ccc([N+](=O)[O-])cc1 | 51* | · | 4 | 2 | 0 | 0
CCn1c(SCC(=O)N/N=C/c2cccc(Oc3ccccc3)c2)nnc1-c1ccccc1 | · | · | -3 | 1 | -3 | 1
CC1=C(C)C(C)=C(C#N)C(=C(C#N)C#N)N1 | 0 | + | 1 | -190 | -201 | 2
CCCCNS(=O)(=O)CC1NCc2ccccc21 (stereo not given) | · | · | 4 | -5 | -4 | -5
O=C(c1ccc(-c2cccc(Cl)c2Cl)o1)N1CCOCC1 | 5 | i | -4 | 3 | -11 | -4
CN(C)c1ccc(CC2C(=O)Nc3ccccc32)cc1 (stereo not given) | 31* | i | -1 | -3 | -12 | -3
COc1ccc(/C=N/n2c(COc3ccccc3)n[nH]c2=S)cc1OC | 30* | i | 2 | 0 | -7 | -4
CC(=O)c1ccc(-c2ccc(C(=O)N3CCC(C(N)=O)CC3)o2)cc1 | · | + | 3 | -386 | -405 | -9
CCOC(=O)c1sc(=S)n(-c2ccccc2Cl)c1C | 8 | i | 1 | 3 | -2 | -4
Cc1ccc(CN(Cc2cc3cc4c(cc3[nH]c2=O)OCCO4)Cc2nnnn2Cc2ccco2)cc1 | 30* | i | 10 | -353 | i | 4
O=C1c2cccc(OCc3ccc(F)cc3)c2CCN1Cc1ccc(F)cc1 | 2 | i | 2 | 11* | 4 | 5
O=C(C1CCC(=O)N(C2CC2)C1)N1CCN(c2ccccc2Cl)CC1 (stereo not given) | -4 | + | 6 | -1 | -8 | -8
Brc1ccc(N=NNc2ccccc2)cc1 | -1 | i | 45* | 2 | 3 | -9
CCOc1ccc(C2C(C(=O)OC)=CN(C(C)c3ccccc3)C=C2C(=O)OC)cc1 (stereo not given) | -7 | + | -8 | -169 | -220 | -3
Cc1ccc(F)c(Cn2cnc3c(cnn3C(C)(C)C)c2=O)c1Cl | · | · | 32 | -1 | -4 | 38*
Oc1cccc(/C=N/NC(=S)Nc2cccnc2)c1O | 16 | i | -5 | -22 | -37 | 0
